# Source: PubChem BioAssay (National Center for Advancing Translational Sciences (NCATS))
# KB-3-1 cytotox = KB-3-1 parental cell cytotoxicity | KB-3-1 viability, CellTiter-Glo ATP luminescence, 72 h | 400,000 compounds, 1.4% hits | Potency, µM (highest dose often 46.1 µM), hits mostly cytotoxic; note: % is set by controls: 0 for no effect and ±100 for the full control effect; nearly all actives have a fitted effect of over 60% in size
#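 Multi-concentration cytotoxicity screen in KB-3-1 cells grown in DMEM lacking phenol red with 10% FBS. After 72 h at 37 °C with compound, ATP-dependent luminescence was recorded.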
# HepG2 tox = counter-screen for TGF-b inhibitors: cytotoxicity in HepG2 cells; HepG2 CAGA-GFP viability, ATP luminescence, 18 h; 410,000 compounds, 0.76% hits; Potency, µM (titrated, usually from 46.1 µM), for inactives: top-dose activity change, negative = cytotoxicity, most hits filed as cytotoxic
#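 HepG2 CAGA-GFP cells (1000/well, DMEM with 1% FBS) received compound, then TGF-beta at 500 pg/mL final, and were incubated 18 hours at 37 degrees C. Viability was read by CellTiter-Glo luminescence. Media-only wells were set as complete cell-killing and DMSO as no toxicity.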
# KB-V1 cytotox = kills drug-selected multidrug resistant KB-V1 cells | KB-V1 MDR cells viability, CellTiter-Glo, 72 h | AID 1347076 | Potency, µM (titrated, usually from 46.1 µM), actives largely listed as cytotoxic | 400,000 compounds, 3.4% hits; note: % is set by controls: 0 for no effect and ±100 for the full control effect; nearly all actives have a fitted effect of over 60% in size
#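 KB-V1 cells (P-gp-expressing MDR subline of KB-3-1) in phenol-red-free DMEM with 10% FBS were exposed to library compounds over a concentration series for 72 h at 37 degrees C. Viability read by CellTiter-Glo luminescence; concentration-effect curves fitted after normalization.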
# TGFb inhibitor = blocks TGF-b signaling; HepG2 CAGA-GFP TGF-b/SMAD3 reporter, GFP fluorescence, 18 h; TGF-beta stimulated, 500 pg/mL final; Potency, µM (highest dose often 46.1 µM), for the others: at the highest dose activity, negative = inhibition, most hits filed as inhibitors; 410,000 compounds, 1.2% hits; AID 588855; note: % is set by controls: 0 for no effect and ±100 for the full control effect; nearly all actives have a fitted effect of over 65% in size
#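 GFP signal (ex488/em500-530) from TGF-beta-stimulated HEPG2 CAGA-GFP cells, 500 pg/mL final, 18 h at 37 degrees C in DMEM plus 1% FBS, normalized to unstimulated and DMSO-stimulated controls.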
# ATXN2 expr inh = ATXN2 expression inhibition; HEK-293 ATXN2-luciferase reporter, luminescence, 24 h; Potency, µM (titrated, usually from 57 µM), inactives show at the top dose activity change, negative = inhibition, usual class: inhibitors; 360,000 compounds, 0.72% hits; AID 1745845; note: % is set by controls: 0 for no effect and ±100 for the full control effect; nearly all actives have a fitted effect of over 55% in size
#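 qHTS (up to 57 uM final) was run with 24 h compound exposure of reporter cells at 37 °C. Each well was multiplexed: SteadyGlo luminescence measured ATXN2-luciferase expression after a fluorogenic Gly-Phe-AFC viability readout (25 uM final).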
# S2 tox = cell viability loss in ATXN counter-screen. S2 cells (HEK-293 line with an ATXN2-luciferase reporter) viability, CellTiter-Fluor protease fluorescence, 24 h. Potency, µM (titrated, usually from 56.7 µM), hits mostly cytotoxic. 400,000 compounds, 0.49% hits. AID 651635; note: nearly all actives have a fitted effect of over 40% in size
# * marks the source's active call; other numbers are inactive results; i = inactive; ? = inconclusive; . = no result given. An excerpt weighted towards active compounds, which were near 5.9% of everything screened. Calls come from the whole dose curve; as a rule, active = well fitted curve in the direction sought with a large enough effect; inconclusive = small, poorly fitted or top-dose-only effect, or another doubt; inactive = no such curve, though single readings can be large; an effect the other way counts as inactive or inconclusive. Potency is the fitted concentration of half-maximal effect.
SMILES,KB-3-1 cytotox,HepG2 tox,KB-V1 cytotox,TGFb inhibitor,ATXN2 expr inh,S2 tox
COc1ccc(-n2c(CCc3ccccc3)nnc2SCC(=O)NCc2ccccc2)cc1,i,-22%,i,-4%,0%,i
O=C(Cn1cnc2sc(-c3ccccc3)cc2c1=O)NCCc1ccccc1,i,-14%,?,8%,?,?
COC(=O)c1c(NS(=O)(=O)c2ccc3ccccc3c2)sc2c1CCCC2,i,-29%,16µM*,?,-18%,i
Cc1cccc(Cc2c(C)nc3c(C(=O)NCc4ccco4)cnn3c2C)c1,i,-113%,i,18µM*,-33%,i
CCCCN(CCCNC(=O)c1ccc2c(c1)NC(=O)CN2C)c1ccccc1,?,16µM*,i,?,.,18µM*
CCN(CC)C(=O)CSc1nnc(SC(C)C(=O)NC2CC2)s1 (centres undefined),i,5%,26µM*,-2%,-3%,i
COc1ccc(Nc2oc(COc3ccc(OC)cc3)nc2C#N)cc1,i,-16%,i,-11%,14µM*,i
CCOC(=O)N1CCC(N(C(=O)Nc2ccc(CC)cc2)C(C)CC)CC1 (centres undefined),i,4%,i,-23%,2%,i
Cc1c(C(=O)NCc2ccc3c(c2)OCO3)sc(=O)n1Cc1ccc(S(=O)(=O)N(C)C)cc1,?,-1%,2.9µM*,-27%,-32%,i
CC(=O)c1cccc(NC(=O)c2ccc([N+](=O)[O-])o2)c1,?,-90%,16µM*,?,-18%,?
CCc1ccc(S(=O)(=O)c2cn(C)c3cc(N4CCC(C)CC4)c(F)cc3c2=O)cc1,i,-1%,i,-10%,.,.
Nc1c(C(=O)Nc2ccc3c(c2)OCCO3)nnn1CCc1ccccc1,6.5µM*,-45%,?,?,12%,i
COc1ccc(NC(=O)c2cc3c(=O)n(Cc4ccco4)ccc3nc2C)c(OC)c1,.,-8%,.,-25%,.,.
COc1ccccc1Nc1c2c(nc3ccc(NC(=O)c4ccc(N(C)C)cc4)cc13)CCCC2,.,-49%,.,?,.,.
O=C(c1ccco1)N1CCN(C(=O)c2ccco2)C1=S,12µM*,-11%,16µM*,11µM*,-34%,?
O=S(=O)(NCCc1csc(-c2ccc(F)cc2)n1)c1ccc(F)cc1F,?,-28%,i,?,?,i
CN(C)CCSc1nc(-c2ccccc2)nc2c1COC(C)(C)C2,i,-24%,10µM*,33%,-21%,i
O=[N+]([O-])c1ccc(-n2nnnc2-c2ccccc2)c([N+](=O)[O-])c1,i,16µM*,18µM*,10µM*,?,?
CCc1nc2c(OCc3cc(Cl)cc(Cl)c3)cccn2c1N(C)C(=O)Nc1ccccc1OC,?,-47%,21µM*,?,0%,i
CC(=O)C1=C(O)C(=O)N(c2ccc(Br)cn2)C1c1ccc(F)cc1 (centres undefined),i,-20%,?,-19%,-14%,i
O=[N+]([O-])c1ccc(N2CCN(Cc3ccccc3)CC2)s1,i,-13%,?,-6%,5%,i
CCCCc1cc(=O)oc2cc(OCC(=O)N(CC)CC)ccc12,i,-20%,7.3µM*,-15%,3%,i
Cc1cc(C)n2nc(SCc3ncc(-c4ccccc4)o3)nc2n1,i,-32%,i,-14%,4%,i
COC(=O)c1sc(-c2ccccc2)cc1NC(=O)c1cccc(Cl)c1,i,0%,i,21%,.,.
